Results filed as inconclusive are left out. Active and inactive are the calls of the source. Unless noted, the call rests on the fitted dose curve; in most records, active means well fitted curve in the direction sought with a large enough effect; inconclusive means small, poorly fitted or top-dose-only effect, or another doubt; inactive means no such curve, though single readings can be large; an effect the other way counts as inactive or inconclusive.
Experiments:
[1] = target: Lysosomal acid glucosylceramidase (Homo sapiens) (UniProt P04062); test: Glucocerebrosidase-p2 (AID 348; in the data active means potency below about 10 µM; further: potency means the concentration at half of the fitted maximal effect); details: purified GBA, blue fluorogenic substrate, 40 min
Lysosomal acid glucosylceramidase (Homo sapiens), sequence (P04062 whole entry, looked up): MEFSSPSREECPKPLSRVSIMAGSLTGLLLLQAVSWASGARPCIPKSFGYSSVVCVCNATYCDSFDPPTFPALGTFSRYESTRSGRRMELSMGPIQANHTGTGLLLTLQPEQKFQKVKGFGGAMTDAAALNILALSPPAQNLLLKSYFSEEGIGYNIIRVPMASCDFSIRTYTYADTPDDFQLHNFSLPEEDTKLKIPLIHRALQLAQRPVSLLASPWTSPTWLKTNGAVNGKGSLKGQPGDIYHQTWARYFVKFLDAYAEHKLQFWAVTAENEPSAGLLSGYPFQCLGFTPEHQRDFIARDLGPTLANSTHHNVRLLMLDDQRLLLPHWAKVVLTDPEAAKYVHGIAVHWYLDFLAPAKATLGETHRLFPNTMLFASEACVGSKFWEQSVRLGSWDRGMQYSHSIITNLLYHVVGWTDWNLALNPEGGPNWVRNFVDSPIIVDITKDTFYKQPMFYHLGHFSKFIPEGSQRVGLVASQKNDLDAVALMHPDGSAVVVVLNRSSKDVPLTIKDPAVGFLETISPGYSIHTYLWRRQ
Outline: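 Normal human glucocerebrosidase (0.2 nM) with blue fluorogenic substrate (80 uM final) in citrate/phosphate pH 5.9 with 10mM sodium taurocholate, 0.01% tween-20; 40 min RT, NaOH/glycine stop; fluorescence Ex 365/Em 440; AC50 from a titration from 0.6 nM upwards.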

[2] = target: Cytochrome P450 1A2 (Homo sapiens) (UniProt P05177); test: p450-cyp1a2 (AID 410; calls by dose curve; further: potency means the concentration at half of the fitted maximal effect;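 on activity change, negative = inhibition: -100% = full effect of reference inhibitor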); details: recombinant CYP1A2, luciferin-ME demethylation, luminescence; series mostly up to 57 µM
Cytochrome P450 1A2 (Homo sapiens), sequence (P05177 whole entry, looked up): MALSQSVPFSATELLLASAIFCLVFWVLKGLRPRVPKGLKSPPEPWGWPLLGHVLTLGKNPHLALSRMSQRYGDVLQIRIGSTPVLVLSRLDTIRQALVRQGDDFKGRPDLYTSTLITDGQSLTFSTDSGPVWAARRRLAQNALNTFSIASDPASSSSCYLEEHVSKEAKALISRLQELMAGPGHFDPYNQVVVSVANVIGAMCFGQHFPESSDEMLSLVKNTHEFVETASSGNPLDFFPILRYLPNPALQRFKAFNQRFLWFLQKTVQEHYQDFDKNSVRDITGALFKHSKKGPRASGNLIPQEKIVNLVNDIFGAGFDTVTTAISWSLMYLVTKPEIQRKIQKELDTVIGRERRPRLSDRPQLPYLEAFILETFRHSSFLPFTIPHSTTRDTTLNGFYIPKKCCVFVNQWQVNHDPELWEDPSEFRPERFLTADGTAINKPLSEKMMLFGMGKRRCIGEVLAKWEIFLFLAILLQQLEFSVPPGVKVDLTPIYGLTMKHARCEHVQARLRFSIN
Outline: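 O-Demethylation of luciferin 6' methyl ether by human CYP1A2 is monitored as luciferase luminescence. Substrate sits at Km (100uM); enzyme is 20nM. Values are scaled to 57 uM furafylline as maximal inhibition.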

[3] = NFAT Signaling Pathway (AID 444; active means well fitted curve in either direction with a large enough effect, not every such curve was filed as active;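 further: carbachol stimulus at about its EC50 of 1 µM final; on the % scale 0 is the no-effect control and ±100 the full control effect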); details: Jurkat NFAT-bla M1, carbachol, beta-lactamase ratio, 5 h; at 7.69 µM (top of the series) unless noted
Outline: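 Read-out: CCF4 FRET ratio (460 nm/530 nm) after 1 h RT dye loading, used for %activity and AC50 from titration series. Cells: Jurkat NFAT-β-lactamase/M1 line, treated with compound plus 1 uM carbachol for 5 h, 37 °C.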

[4] = Stat Signaling Pathway (AID 446; active means well fitted curve in either direction with a large enough effect, not every such curve was filed as active;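 further: ME-180 cervical cancer cells given 40 pM IL-6 alongside compound; SIE-controlled beta-lactamase reporter measured as 460/530 nm FRET emission ratio; on the % scale 0 is the no-effect control and ±100 the full control effect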); details: ME-180 SIE beta-lactamase reporter, IL-6 stimulated, 5 h; at 7.69 µM (top of the series) unless noted
Outline: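 FRET read-out (405 nm excitation, 460/530 nm emission) of a beta-lactamase reporter under a STAT-inducible element in ME-180 cervical carcinoma cells. Cells with compound receive 40 pM IL-6 for 5 h. Values are normalised to AC90 stimulation and AC90 JAK-inhibitor controls.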

[5] = target: Glucocorticoid receptor (Homo sapiens) (UniProt P04150); test: GR-GFP Redistribution (AID 450;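 active means compounds whose dose series gives a full or clear partial fitted curve of increased nuclear translocation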; further: potency means the concentration at half of the fitted maximal effect); details: U2OS GR-GFP nuclear translocation, laser cytometry, 2 h
Glucocorticoid receptor (Homo sapiens), sequence (P04150 whole entry, looked up, the tested form may be a part): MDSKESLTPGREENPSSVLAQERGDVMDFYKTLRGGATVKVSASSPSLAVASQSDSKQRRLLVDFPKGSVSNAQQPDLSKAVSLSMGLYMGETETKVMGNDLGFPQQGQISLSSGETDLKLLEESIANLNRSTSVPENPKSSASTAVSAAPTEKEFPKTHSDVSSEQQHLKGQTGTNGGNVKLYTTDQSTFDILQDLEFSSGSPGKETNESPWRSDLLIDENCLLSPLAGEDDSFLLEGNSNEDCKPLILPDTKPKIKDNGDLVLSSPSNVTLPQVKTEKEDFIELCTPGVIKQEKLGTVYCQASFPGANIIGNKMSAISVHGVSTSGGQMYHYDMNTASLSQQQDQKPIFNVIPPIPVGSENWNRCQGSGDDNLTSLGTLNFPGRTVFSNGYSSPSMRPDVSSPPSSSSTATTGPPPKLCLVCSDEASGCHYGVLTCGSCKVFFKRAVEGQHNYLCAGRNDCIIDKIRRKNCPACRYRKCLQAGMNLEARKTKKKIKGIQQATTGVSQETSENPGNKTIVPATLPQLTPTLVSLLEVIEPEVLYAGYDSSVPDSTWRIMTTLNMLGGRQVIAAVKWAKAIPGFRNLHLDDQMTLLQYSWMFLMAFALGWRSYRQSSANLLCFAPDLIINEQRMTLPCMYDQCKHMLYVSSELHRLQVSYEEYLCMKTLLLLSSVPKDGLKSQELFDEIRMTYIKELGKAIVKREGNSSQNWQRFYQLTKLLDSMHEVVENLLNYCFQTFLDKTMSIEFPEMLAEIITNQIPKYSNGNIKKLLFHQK

[6] = target: Glucocorticoid receptor (Homo sapiens) (UniProt P04150); test: GR-EFC Redistribution (AID 451; calls by dose curve; further: potency means the concentration at half of the fitted maximal effect); details: CHO-K1 GR-EFC translocation, beta-gal luminescence, 2 h
Outline: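 Translocation of GR-ED fusion to nuclear EA restores b-gal, read by luminescence after 1 h room-temperature detection. Engineered CHO-K1 biosensor cells, 1,000/well, exposed 2 h at 37 C to titrations up to 46 uM final.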

[7] = target: Mitogen-activated protein kinase 10 (Mus musculus) (UniProt Q61831); test: JNK3 AlphaScreen Assay (AID 530; active means well fitted curve in either direction with a large enough effect, not every such curve was filed as active;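 further: kinase came from lysate of stimulated human HepG2 cells; signal reports phosphorylation of biotinylated GST-cJun 1-79 at Ser73 with 10 µM ATP; on the % scale 0 is the no-effect control and ±100 the full control effect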); details: JNK3 lysate, c-Jun phosphorylation; series mostly up to 57.1 µM
Outline: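 qHTS titrations with 15 min compound pre-incubation before adding ATP (10 uM final). Read-out: AlphaScreen of Ser73-phosphorylated biotin-GST-cJun using HepG2 lysate JNK3 activated by IL-1β and TNFα.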

[8] = target: Cytochrome P450 2C9 (Homo sapiens) (UniProt P11712); test: qHTS Assay for Inhibitors and Substrates of Cytochrome P450 2C9 (AID 883); details: recombinant CYP2C9, luciferin-H luminescence, 60 min; series mostly up to 57.1 µM; further: nearly all actives have a fitted effect of over 60% in size; further: potency means the concentration at half of the fitted maximal effect
Cytochrome P450 2C9 (Homo sapiens), sequence (P11712 whole entry, looked up): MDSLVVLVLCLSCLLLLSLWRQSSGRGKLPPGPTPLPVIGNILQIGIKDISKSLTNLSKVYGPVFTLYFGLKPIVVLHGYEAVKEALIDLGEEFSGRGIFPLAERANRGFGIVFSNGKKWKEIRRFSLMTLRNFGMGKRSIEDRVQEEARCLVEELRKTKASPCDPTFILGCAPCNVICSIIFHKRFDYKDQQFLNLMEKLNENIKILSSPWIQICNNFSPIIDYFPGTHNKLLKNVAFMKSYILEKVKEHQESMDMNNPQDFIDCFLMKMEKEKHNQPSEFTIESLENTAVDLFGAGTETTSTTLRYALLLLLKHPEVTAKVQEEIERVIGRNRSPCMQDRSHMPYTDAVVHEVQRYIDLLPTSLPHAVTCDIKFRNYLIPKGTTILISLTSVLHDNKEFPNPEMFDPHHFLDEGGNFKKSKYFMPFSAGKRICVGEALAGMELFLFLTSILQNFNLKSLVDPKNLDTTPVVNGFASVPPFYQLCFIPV
Outline: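 Turnover of Luciferin-H (100uM, KM) by 10nM human CYP2C9 was measured over 60 min at 37C with NADPH regeneration; inhibitors and some substrates reduce luminescence. Data normalized to sulphaphenazole 57uM.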

[9] = target: Cytochrome P450 3A4 (Homo sapiens) (UniProt P08684); test: qHTS Assay for Inhibitors and Substrates of Cytochrome P450 3A4 (AID 884); details: recombinant CYP3A4, Luciferin-PPXE luminescence; series mostly up to 57.1 µM; further: nearly all actives have a fitted effect of over 50% in size; further: potency means the concentration at half of the fitted maximal effect
Cytochrome P450 3A4 (Homo sapiens), sequence (P08684 whole entry, looked up): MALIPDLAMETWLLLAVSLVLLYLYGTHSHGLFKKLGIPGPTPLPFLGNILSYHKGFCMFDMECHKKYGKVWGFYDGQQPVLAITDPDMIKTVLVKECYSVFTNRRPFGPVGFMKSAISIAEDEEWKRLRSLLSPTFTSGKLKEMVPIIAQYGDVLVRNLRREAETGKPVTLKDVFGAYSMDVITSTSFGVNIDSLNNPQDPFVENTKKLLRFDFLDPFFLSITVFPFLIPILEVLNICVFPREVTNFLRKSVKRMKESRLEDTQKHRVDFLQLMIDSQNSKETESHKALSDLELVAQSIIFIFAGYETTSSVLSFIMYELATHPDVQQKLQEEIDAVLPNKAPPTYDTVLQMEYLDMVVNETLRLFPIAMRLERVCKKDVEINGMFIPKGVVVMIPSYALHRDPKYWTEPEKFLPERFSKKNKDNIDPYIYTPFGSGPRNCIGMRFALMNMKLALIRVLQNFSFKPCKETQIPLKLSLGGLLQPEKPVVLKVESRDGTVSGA
Outline: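 Luminescent readout of luciferin produced by CYP3A4 (20 nM) dealkylation of Luciferin-PPXE, 25 uM (its KM). NADPH-driven reaction ran 60 min at RT after 10 min compound preincubation; data scaled to 57 uM ketoconazole as 100% inhibition.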

[10] = target: Cytochrome P450 3A4 (Homo sapiens) (UniProt P08684); test: qHTS Assay for Activators of Cytochrome P450 3A4 (AID 885); details: recombinant CYP3A4, Luciferin-PPXE luminescence, 60 min; series mostly up to 57.1 µM; further: nearly all actives have a fitted effect of over 65% in size; further: potency means the concentration at half of the fitted maximal effect
Outline: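 Luminescent readout of luciferin formed from 25 uM Luciferin-PPXE (KM level) by 20 nM CYP3A4 in 200 mM KPO4, with 60 min NADPH-driven reaction at room temperature after 10 min compound exposure. Ketoconazole (57 uM) defined 100% inhibition.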

[11] = Confirmation and Secondary Assay for Modulators of Hemoglobin Beta Chain Splicing at IVS2 654 locus (AID 910); details: HeLa EGFP-654 splicing reporter, GFP fluorescence, 48 h; series mostly up to 38.3 µM;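 further: HeLa cells stably carrying EGFP split by mutant beta-globin IVS2-654 intron; per-well total GFP intensity by laser scanning cytometry after 2-day treatment; % of control where 0% means no effect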
Outline: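 Readout: per-well total peak green fluorescence (488 nm ex, 500–520 nm em) from objects 5–250 µm, reflecting correct splicing of an EGFP-654 reporter. Compounds were applied for 2 days at 37 °C to overnight-plated HeLa EGFP-654 cells; controls were DMSO and 500 nM IVS2-654 PNA.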

[12] = target: Ubiquitin carboxyl-terminal hydrolase 1 (Homo sapiens) (UniProt O94782); test: Inhibitors of USP1/UAF1: Pilot qHTS (AID 504865); details: purified USP1/UAF1, Ub-rhodamine cleavage fluorescence; series mostly up to 54.9 µM;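 further: rhodamine fluorescence freed from ubiquitin-rhodamine substrate followed over time; top concentration of the series differs between compounds; on the % scale 0 is the no-effect control and ±100 the full control effect; nearly all actives have a fitted effect of over 35% in size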
Ubiquitin carboxyl-terminal hydrolase 1 (Homo sapiens), sequence (O94782 whole entry, looked up): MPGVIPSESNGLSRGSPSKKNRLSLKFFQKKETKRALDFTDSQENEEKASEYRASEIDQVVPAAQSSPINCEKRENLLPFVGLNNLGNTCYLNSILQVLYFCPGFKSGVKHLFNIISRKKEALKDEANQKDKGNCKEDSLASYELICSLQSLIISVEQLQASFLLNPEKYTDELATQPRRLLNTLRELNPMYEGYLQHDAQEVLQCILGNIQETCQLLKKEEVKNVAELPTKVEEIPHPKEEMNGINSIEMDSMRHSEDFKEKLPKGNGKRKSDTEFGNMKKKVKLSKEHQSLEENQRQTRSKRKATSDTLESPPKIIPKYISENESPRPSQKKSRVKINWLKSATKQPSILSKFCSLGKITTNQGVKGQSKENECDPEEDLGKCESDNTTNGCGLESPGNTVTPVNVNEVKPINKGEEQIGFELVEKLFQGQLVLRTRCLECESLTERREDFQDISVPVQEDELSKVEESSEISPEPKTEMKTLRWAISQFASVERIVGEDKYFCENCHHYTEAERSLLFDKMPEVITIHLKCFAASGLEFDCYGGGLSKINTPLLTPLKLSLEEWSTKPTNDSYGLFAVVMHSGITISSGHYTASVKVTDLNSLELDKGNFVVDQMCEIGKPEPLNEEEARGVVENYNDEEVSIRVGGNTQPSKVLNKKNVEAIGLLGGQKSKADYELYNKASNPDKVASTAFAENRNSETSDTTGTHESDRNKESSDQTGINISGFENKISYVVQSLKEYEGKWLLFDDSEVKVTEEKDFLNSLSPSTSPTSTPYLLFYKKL
Outline: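 1nM USP1/UAF1 + cpd, 15 min RT; start w/ Ub-Rho 150nM final; kinetic FL 480/540 nm, 6 reads q60 s. Buffer 50mM HEPES pH 7.8, 0.5mM EDTA, 1mM TCEP, 0.01% Tween-20, 0.1 mg/ml BSA.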

[13] = Primary qHTS for small molecule stabilizers of the endoplasmic reticulum resident proteome: Secreted ER Calcium Modulated Protein (SERCaMP) assay (AID 1508630); details: SH-SY5Y GLuc-SERCaMP (Gaussia luciferase released on ER calcium loss) secretion, thapsigargin, luminescence; series mostly up to 38.4 µM; further: on the % scale 0 is the no-effect control and ±100 the full control effect
Outline: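 The SH-SY5Y reporter protocol was run at 3 concentrations up to 38.3 uM (primary) or 11 concentrations (follow-up): 16 h compound, 100 nM thapsigargin for 4 h, then extracellular luciferase luminescence.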

[14] = AP1 Signaling Pathway (AID 357; active means well fitted curve in either direction with a large enough effect, not every such curve was filed as active); details: ME-180 AP-1-bla reporter, EGF-induced, beta-lactamase ratio, 5 h; at 7.69 µM (top of the series) unless noted
Outline: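 Beta-lactamase reporter under AP-1 response element, ME-180 background. Stimulus: EC50 EGF. Compound exposure 5 h, 37 °C. Detection: CCF4, 2.5 h RT, 460/530 nm. Values: AC50 from titration.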

[15] = target: 3',5'-cyclic-AMP phosphodiesterase 4B (Homo sapiens) (UniProt Q07343); test: qHTS Assay for Inhibitors of PDE-IV (AID 607; active means well fitted activation curve with a large enough effect in the main read-out, with a control signal flat, not every such curve was filed as active; further: % of control where 0% means no effect); details: HEK293 ACTOne CNG channel cells, membrane potential fluorescence; series mostly up to 22.9 µM
3',5'-cyclic-AMP phosphodiesterase 4B (Homo sapiens), sequence (Q07343 whole entry, looked up): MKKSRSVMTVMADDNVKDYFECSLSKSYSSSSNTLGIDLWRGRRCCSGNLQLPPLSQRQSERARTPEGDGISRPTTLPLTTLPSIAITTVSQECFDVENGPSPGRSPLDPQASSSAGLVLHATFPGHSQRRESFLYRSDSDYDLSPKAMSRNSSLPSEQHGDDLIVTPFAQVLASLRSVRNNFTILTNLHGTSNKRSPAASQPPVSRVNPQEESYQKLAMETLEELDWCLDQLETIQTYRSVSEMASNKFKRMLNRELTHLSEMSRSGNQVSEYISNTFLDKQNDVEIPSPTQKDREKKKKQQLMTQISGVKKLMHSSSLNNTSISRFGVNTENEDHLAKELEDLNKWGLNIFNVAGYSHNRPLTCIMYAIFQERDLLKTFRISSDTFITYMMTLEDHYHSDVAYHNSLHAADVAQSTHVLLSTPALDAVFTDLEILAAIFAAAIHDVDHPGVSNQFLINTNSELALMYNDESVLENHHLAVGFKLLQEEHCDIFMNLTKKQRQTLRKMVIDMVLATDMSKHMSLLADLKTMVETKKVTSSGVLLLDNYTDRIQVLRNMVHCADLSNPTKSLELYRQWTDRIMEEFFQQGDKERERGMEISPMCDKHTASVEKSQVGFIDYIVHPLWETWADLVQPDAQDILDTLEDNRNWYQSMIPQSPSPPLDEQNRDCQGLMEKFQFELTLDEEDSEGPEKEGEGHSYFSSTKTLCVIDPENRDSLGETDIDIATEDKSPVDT
Outline: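 Cell-based read-out of cAMP via a modified cyclic nucleotide-gated channel and membrane potential dye (535/590 nm) in HEK293 cells expressing PDE4 endogenously. Compounds tested up to 22.9 uM final; 100 uM RO 20-1724 reference.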

[16] = qHTS Assay for Identification of Small Molecule Agonists for Hypoxia Response Element Signaling Pathway (AID 914; active means well fitted activation curve with a large enough effect in the signal ratio, with a control signal flat, not every such curve was filed as active; the % refers to the signal ratio; further: potency means the concentration at half of the fitted maximal effect); details: ME-180 (cervical carcinoma) HRE-bla reporter, beta-lactamase ratio, CoCl2, 17 h; activation: active compounds read high
Outline: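 Read-out: CCF4 FRET ratio of 460nm to 530nm emission (excitation 405nm) after 2.5 hours at room temperature, taken from HRE-bla ME-180 cells that had been exposed to compound and EC50 CoCl2 for 17 hours.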

[17] = target: Cytochrome P450 2C19 (Homo sapiens) (UniProt P33261); test: qHTS Assay for Inhibitors and Substrates of Cytochrome P450 2C19 (AID 899); details: recombinant CYP2C19, luciferin-H EGE luminescence; series mostly up to 57.1 µM; further: potency means the concentration at half of the fitted maximal effect; nearly all actives have a fitted effect of over 60% in size
Cytochrome P450 2C19 (Homo sapiens), sequence (P33261 whole entry, looked up): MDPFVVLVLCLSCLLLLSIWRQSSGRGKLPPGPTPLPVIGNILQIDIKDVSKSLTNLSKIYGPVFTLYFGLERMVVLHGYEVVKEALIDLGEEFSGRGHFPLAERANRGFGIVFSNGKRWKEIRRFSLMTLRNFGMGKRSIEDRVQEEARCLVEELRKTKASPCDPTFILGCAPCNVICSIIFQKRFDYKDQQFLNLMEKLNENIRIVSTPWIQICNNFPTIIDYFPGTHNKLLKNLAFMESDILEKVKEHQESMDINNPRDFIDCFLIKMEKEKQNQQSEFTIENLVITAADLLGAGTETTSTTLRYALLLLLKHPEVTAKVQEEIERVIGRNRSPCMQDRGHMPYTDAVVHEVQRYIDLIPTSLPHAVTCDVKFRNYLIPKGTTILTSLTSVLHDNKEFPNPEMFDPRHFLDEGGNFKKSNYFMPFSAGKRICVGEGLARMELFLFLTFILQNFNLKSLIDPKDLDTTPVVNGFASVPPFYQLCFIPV
Outline: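 Reactions contain 5nM enzyme, 10uM Luciferin-H EGE (KM) and 50mM KPO4; compound preincubates 10 min at 37C, NADPH regeneration starts turnover for 60 min. Luminescence after detection reagent gives activity.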

COc1ccc(CNc2nc(-c3ccccc3CN(C)C)nc3ccccc23)c(OC)c1
inactive: Potency [1] > 11.4 µM | activity change, negative = inhibition [3] -28% | activity, negative = inhibition [4] -17.2% | Potency [5] > 46 µM | Potency [6] > 46 µM | Potency [7] | activity change, negative = inhibition [8] 25.6% [at 2.29 µM] | Potency [10] | Potency [11] | Potency [12] | outcome [13]
active: Potency [2] 10 µM | Potency [9] 7.94 µM

O=C(c1csnn1)N1CCC2(CCCN(c3ccccn3)C2)CC1
inactive: Potency [1] > 11.4 µM | activity change, negative = inhibition [14] -4.82% | Potency [6] > 46 µM | Potency [7] | Potency [15] | outcome [13]

COCCn1c(=O)c(-c2ccc(OC)cc2)nc2cnc(Oc3cccc(Cl)c3)nc21
active: Potency [2] 6.31 µM | Potency [8] 0.631 µM
inactive: Potency [1] > 11.4 µM | activity change, negative = inhibition [3] -0.562% | activity, negative = inhibition [4] 21.8% | Potency [5] > 9.22 µM | Potency [6] > 46 µM | Potency [7] | Potency [15] | outcome [13]

O=C(c1cccc(F)c1)N1CCC2(CCCN(Cc3cc(C(F)(F)F)cc(C(F)(F)F)c3)C2)CC1
inactive: Potency [1] > 11.4 µM | Potency [2] | activity, negative = inhibition [4] 3.76% | Potency [6] > 46 µM | Potency [7] | Potency [15] | Potency [10] | outcome [13]

CN(C)c1ncc2nc(-c3ccccc3)c(=O)n(C3CC3)c2n1
inactive: Potency [1] > 11.4 µM | Potency [5] > 9.22 µM | Potency [6] > 46 µM | outcome [13]
active: Potency [2] 2.51 µM | Potency [16] 3.16 µM

O=C(Oc1ccccc1)N1CCC2(CCCN(c3cccc(-c4ccccc4)c3)C2)CC1
inactive: Potency [1] > 11.4 µM | Potency [2] | activity change, negative = inhibition [3] -27.7% | activity, negative = inhibition [4] 2.68% | Potency [6] > 46 µM | Potency [7] | Potency [15] | Potency [10] | outcome [13]

CCNc1ncc2ncc(=O)n(CCc3ccccc3)c2n1
inactive: Potency [1] > 11.4 µM | activity change, negative = inhibition [3] 9.34% | activity, negative = inhibition [4] -25.4% | Potency [5] > 9.22 µM | Potency [6] > 46 µM | Potency [7] | Potency [15] | Potency [10] | outcome [13]
active: Potency [2] 1 µM | Potency [17] 0.631 µM

CN(C)C(=O)c1ccc(-c2ccc3ncnc(Nc4ccccc4)c3c2)cc1
inactive: Potency [1] > 11.4 µM | activity, negative = inhibition [4] 0.91% | Potency [5] > 46 µM | Potency [6] > 46 µM | Potency [7] | Potency [15] | Potency [10] | outcome [13]
active: Potency [2] 15.8 µM

CCNc1ncc2nc(-c3ccccc3)c(=O)n(CCc3ccccc3)c2n1
active: Potency [2] 12.6 µM | Potency [16] 1.58 µM
inactive: Potency [1] > 11.4 µM | Potency [5] > 9.22 µM | Potency [6] > 46 µM | Potency [7] | Potency [15] | Potency [10] | outcome [13]

O=C(Oc1ccccc1)N1CCC2(CC1)CCN(c1cccc(-c3ccccc3)c1)CC2
inactive: Potency [1] > 11.4 µM | activity, negative = inhibition [4] -5.12% | Potency [6] > 46 µM | Potency [7] | Potency [15] | Potency [9] | outcome [13]
active: Potency [2] 12.6 µM | Potency [10] 7.94 µM

COc1cccc(Cn2c(=O)cnc3cnc(Oc4cccc(Cl)c4)nc32)c1
active: Potency [2] 12.6 µM | Potency [8] 3.98 µM
inactive: Potency [1] > 11.4 µM | activity change, negative = inhibition [3] -4.32% | activity, negative = inhibition [4] -20.6% | Potency [5] > 9.22 µM | Potency [6] > 46 µM | Potency [7] | Potency [10] | outcome [13]

COc1ccc(Oc2ncc3nc(-c4cccs4)c(=O)n(Cc4cccc(OC)c4)c3n2)cc1
inactive: Potency [1] > 11.4 µM | Potency [2] | activity change, negative = inhibition [3] -5.95% | Potency [5] > 9.22 µM | Potency [6] > 46 µM | Potency [10] | outcome [13]
active: Potency [9] 3.98 µM | Potency [16] 3.16 µM

Source: PubChem BioAssay (NCATS)
